Shown is part of a subset that was picked to be rich in hits.
BLM helicase inh – qHTS Assay for Inhibitors of Bloom's syndrome helicase (BLM). actives 0.2% (n = 350,000). AID 2528, 2010. recombinant BLM DNA unwinding, fluorescence dequenching. RecQ-like DNA helicase BLM (Homo sapiens), P54132. Potency, µM (top dose mostly 56.1 µM), for the others: at the top dose activity change, negative = inhibition, actives largely listed as inhibitors;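 also: plate controls were vehicle for no effect and no enzyme for full effect; nearly all actives have a fitted effect of over 35% in size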
Target sequence (P54132 whole entry, looked up): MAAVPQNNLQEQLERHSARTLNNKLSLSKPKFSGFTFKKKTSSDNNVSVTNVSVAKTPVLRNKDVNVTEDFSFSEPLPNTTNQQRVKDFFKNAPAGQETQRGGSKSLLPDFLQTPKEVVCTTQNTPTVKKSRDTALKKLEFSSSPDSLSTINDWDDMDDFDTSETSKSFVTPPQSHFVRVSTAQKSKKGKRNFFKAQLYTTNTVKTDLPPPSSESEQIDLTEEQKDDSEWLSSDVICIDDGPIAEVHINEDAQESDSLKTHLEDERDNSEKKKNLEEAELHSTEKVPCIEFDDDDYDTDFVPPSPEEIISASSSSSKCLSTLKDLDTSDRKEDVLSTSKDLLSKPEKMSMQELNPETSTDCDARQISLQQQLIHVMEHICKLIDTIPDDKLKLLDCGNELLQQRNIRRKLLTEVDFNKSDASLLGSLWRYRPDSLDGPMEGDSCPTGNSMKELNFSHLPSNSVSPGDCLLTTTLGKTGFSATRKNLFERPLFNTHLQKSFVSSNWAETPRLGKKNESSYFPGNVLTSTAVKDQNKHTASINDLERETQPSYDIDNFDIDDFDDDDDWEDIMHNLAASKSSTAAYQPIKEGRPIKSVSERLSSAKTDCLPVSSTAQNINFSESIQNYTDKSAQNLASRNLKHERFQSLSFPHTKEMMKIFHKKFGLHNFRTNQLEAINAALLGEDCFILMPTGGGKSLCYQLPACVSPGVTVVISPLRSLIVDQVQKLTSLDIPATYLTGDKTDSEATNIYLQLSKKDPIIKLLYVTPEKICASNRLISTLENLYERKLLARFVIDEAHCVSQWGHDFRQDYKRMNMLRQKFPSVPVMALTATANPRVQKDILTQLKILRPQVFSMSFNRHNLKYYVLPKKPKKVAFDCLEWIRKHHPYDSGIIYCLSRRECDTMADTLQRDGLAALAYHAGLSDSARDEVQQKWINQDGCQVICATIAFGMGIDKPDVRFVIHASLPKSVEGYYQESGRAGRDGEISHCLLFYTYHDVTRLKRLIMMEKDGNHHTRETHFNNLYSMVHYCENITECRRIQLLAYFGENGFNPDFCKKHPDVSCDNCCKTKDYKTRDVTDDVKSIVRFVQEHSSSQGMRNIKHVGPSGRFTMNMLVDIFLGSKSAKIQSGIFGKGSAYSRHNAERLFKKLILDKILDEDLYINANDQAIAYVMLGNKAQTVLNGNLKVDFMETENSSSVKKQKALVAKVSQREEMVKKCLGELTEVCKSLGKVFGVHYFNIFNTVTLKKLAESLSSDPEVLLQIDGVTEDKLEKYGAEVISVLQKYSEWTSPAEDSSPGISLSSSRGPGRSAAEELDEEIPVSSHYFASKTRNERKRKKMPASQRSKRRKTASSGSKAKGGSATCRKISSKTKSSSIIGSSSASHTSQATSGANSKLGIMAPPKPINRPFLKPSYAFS
RECQ1 helicase – qHTS Assay for Inhibitors of RecQ-Like Dna Helicase 1 (RECQ1); AID 2549, 2010; ATP-dependent DNA helicase Q1 (Homo sapiens), P46063; Potency, µM (titrated, usually from 57.3 µM), for the others: top-dose activity, negative = inhibition, hits mostly inhibitors; actives 0.54% (n = 240,000); RECQ1 DNA unwinding, red fluorescence kinetic read;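 also: plate controls were vehicle for no effect and no enzyme for full effect; nearly all actives have a fitted effect of over 30% in size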
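50 nM RECQ1T1 preincubated 15 min with compound in Tris pH 8.0 buffer with MgCl2, DTT, Tween-20 and 2.5 ug/ml poly(dI-dC); started with 200 nM TAMRA/BHQ-2 forked duplex and 2 mM ATP. Unwinding read as fluorescence (525/598 nm), two reads 2 h apart.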
TDP1 block – qHTS Assay for Inhibitors of Tyrosyl-DNA Phosphodiesterase (TDP1); Tyrosyl-DNA phosphodiesterase 1 (Homo sapiens), Q9NUW8; recombinant TDP1, AlphaScreen DNA substrate cleavage; Potency, µM (doses to about 130 µM), for inactives: at the top dose activity change, negative = inhibition, most hits filed as inhibitors; actives 0.28% (n = 350,000); also: nearly all actives have a fitted effect of over 40% in size
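E. coli-derived human Tdp1, 1 nM final. Cpd preinc 15 min RT; substrate 15 nM final, 5 min RT; AS bead mix 10 ug/ml final, 10 min RT. Signal loss = tyrosine-FITC cleavage. No-enzyme wells = max signal.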
L3MBTL1 inh – qHTS Assay for the Inhibitors of L3MBTL1. Lethal(3)malignant brain tumor-like protein 1 (Homo sapiens), Q9Y468. AlphaScreen L3MBTL1–H3K9me1 peptide binding. Potency, µM (highest dose often 57.1 µM), without a hit: top-dose activity, negative = inhibition, most hits filed as inhibitors. actives 0.66% (n = 230,000); also: nearly all actives have a fitted effect of over 60% in size
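Displacement of a biotinylated histone H3(1-15) peptide monomethylated at Lys9 (75 nM) from L3MBTL1 (50 nM) was measured by AlphaScreen after a 30 min room-temperature compound incubation; cefsulodin titration served as intraplate control.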
KDM4E inh – qHTS Assay for Inhibitors of Human Jumonji Domain Containing 2E (JMJD2E). Lysine-specific demethylase 4E (Homo sapiens), B2RXH2. actives 1.6% (n = 230,000). JMJD2E catalytic domain, FDH-coupled NADH fluorescence (FDH is formaldehyde dehydrogenase). AID 2147, 2009. Potency, µM (series often up to 57.1 µM), without a hit: top-dose activity change, negative = inhibition, hits mostly inhibitors; active = well fitted inhibition curve with a large enough effect, not every such curve was filed as active; inconclusive = small, poorly fitted or top-dose-only effect, or another doubt; inactive = no such curve, though single readings can be large or run the other way;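 also: 0% = wells with enzyme and -100% = buffer wells without enzyme; nearly all actives have a fitted effect of over 50% in size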
APE1 inh – qHTS Assay for Inhibitors of the Human Apurinic/apyrimidinic Endonuclease 1 (APE1); DNA repair nuclease/redox regulator APEX1 (Homo sapiens), P27695; recombinant APE1, TAMRA/BHQ-2 abasic DNA cleavage fluorescence; actives 0.35% (n = 350,000); Potency, µM (series often up to 65.8 µM), for inactives: top-dose activity change, negative = inhibition, usual class: inhibitors;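 also: plate controls were vehicle for no effect and reference inhibitor for full effect; nearly all actives have a fitted effect of over 55% in size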
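Quantitative HTS: incision of a TAMRA/BHQ-2 double-stranded substrate bearing a tetrahydrofuran abasic site by 0.75 nM APE1 raises fluorescence. Substrate 50 nM final, added after 15 min compound preincubation at room temperature; progress as third-minus-first kinetic read difference.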
* marks the source's active call; other numbers are inactive results; i = inactive; ? = inconclusive; · = no result given; ! = not active in a repeat; [ ] = dose if it differs, or a comment. Unless noted, calls follow the shape of the dose curve; as a rule, active = well fitted curve in the direction sought with a large enough effect; inconclusive = small, poorly fitted or top-dose-only effect, or another doubt; inactive = no such curve, though single readings can be large; an effect the other way counts as inactive or inconclusive. Unless noted, % is scaled to controls: 0 for no effect and ±100 for the full control effect; potency is read from the fitted curve at half-maximal effect.

SMILES | BLM helicase inh | RECQ1 helicase | TDP1 block | L3MBTL1 inh | KDM4E inh | APE1 inh
O=C(c1ccc(N2C(=O)C3C4CC(C(Br)C4Br)C3C2=O)cc1)N1CCCCC1 (stereo not given) | -3% | · | 32µM* | · | · | ?
CC(=O)NC(c1ccco1)c1cc(F)c2cccnc2c1O (stereo not given) | · | · | 1% | 14µM* | · | 29%
C[C@@](Cc1ccc(O)c(O)c1)(NN)C(=O)O | -3% | -3% | ? | 4% | 3.5µM*! | 0%
Cc1cc2cc(C(c3nnnn3Cc3ccccc3)N3CCc4ccccc43)c(=O)[nH]c2cc1C (stereo not given) | -7% | -3% | -3% | · | ? | -11%
O=C(CCC(NC(=O)OCc1ccccc1)C(=O)OCC(=O)N1CCCCC1)OCC(=O)N1CCCCC1 (stereo not given) | 0% | -6% | 0% | · | 3% | -3%
OCCCNc1c2ccccc2nc2ccccc12 | 131% | · | · | · | · | 17µM*
C=CCc1cccc(/C=N/NC(=O)C(C)Nc2cccc(C)c2)c1O (stereo not given) | -1% | -3% | 5% | -14% | 20µM* | -4%
CC(C)(C)c1ccc(O)c(N=Cc2cc(Br)ccc2O)c1 | -13% | 15% | -5% | -17% | 28µM* | 4%
O=C(CSc1nncs1)NC(=O)NCc1ccco1 | -8% | -6% | -8% | -22% | -1% | ?
CCOC(=O)COc1cc(-n2c(=S)[nH]c3cc(OC)c(OC)cc3c2=O)c(Cl)cc1Cl | -18% | i | 11% | 0.71µM* | 0% | -4%
Cc1cc(C)cc(NC(=O)c2cc(S(=O)(=O)N3CCCC3)ccc2F)c1 | -5% | · | 3% | · | · | ·
Cc1ccc(/C=C2/NC(=O)N(Cc3ccccc3)C2=O)o1 | -5% | -22% | 5% | -2% | 11µM* | ?
Oc1ccc(/C=N/N2CCN(C3c4ccccc4-c4ccccc43)CC2)cc1 | -1% | -6% | 8% | -18% | 11% | 6%
COc1ccc2nc3ccccc3nc2c1N | ? | -1% | 11% | ? | ? | ?
CCS(=O)(=O)N1CC(=O)N(c2ccc(C)c(C)c2)C(C)(C(=O)NC2CCCCCC2)C1 (stereo not given) | 1% | · | 2% | · | · | ·
Cc1nc(C(C)Nc2ncnc3ccc(-c4ccc5c(c4)OCO5)cc23)cs1 (stereo not given) | · | · | -16% | · | · | ·
O=C(Nc1ccc(N2CCCC2)c(Cl)c1)c1cccc(-c2cc3ccccc3oc2=O)c1 | -7% | -6% | 5% | 28µM* | -3% | 1%
COc1ccc(C(=O)Nc2nc3c(s2)CCc2cc(OC)ccc2-3)cc1 | -11% | · | 0% | · | · | ·
COc1ccc(C(C)=O)c(O)c1 | -10% | 7% | -7% | · | 2% | 3%
O=C1S/C(=C/c2ccc(N3CCOCC3)o2)C(=O)N1Cc1ccc(F)cc1 | -2% | -8% | 0% | -3% | -6% | -6%
O=C(N/N=C/c1ccc(O)c(O)c1)N/N=C/c1ccc(O)c(O)c1 | 7.9µM* | · | · | · | · | -95%
CC(=O)/C(N=Nc1ccc(C(=O)O)cc1[N+](=O)[O-])=C(\C)O | 4% | i | · | · | -16% | 10µM*
Cc1ccccc1NC(=S)N/N=C/c1ccc(O)cc1O | -5% | 6% | 7% | 32µM* | 14µM* | 4%
Cc1ccc(C(=O)Nc2ccc(N3CCCC3)cc2)c(C)c1 | 4% | i | · | -19% | 25µM* | -1%
Cc1ccc2oc(-c3ccccc3)c(O)c(=O)c2c1 | 0% | i | 4% | · | 14µM* | 0%
SMILES | BLM helicase inh | RECQ1 helicase | TDP1 block | L3MBTL1 inh | KDM4E inh | APE1 inh
CCn1cc(C(=O)OC(C)C(=O)Nc2c(C)n(C)n(-c3ccccc3)c2=O)c(=O)c2ccc(C)nc21 (stereo not given) | 0% | i | 2% | -6% | 3% | 8%
O=C(O)/C=C/c1ccc([N+](=O)[O-])o1 | -6% | i | 32µM* | ? | -2% | ?
O=[N+]([O-])c1ccc(/C=N/N=C/c2ccc([N+](=O)[O-])o2)o1 | -8% | -8% | · | ? | 14µM* | ?
COc1ccc(C(=O)NCC(c2ccc3c(c2)OCO3)N2CCN(c3ccccc3F)CC2)cc1 (stereo not given) | -6% | · | 7% | · | · | ·
COc1cccc(C(=O)Nc2ccc(Cl)c(-c3nc4ccccc4[nH]3)c2)c1 | -4% | · | 6% | · | · | ·
O=C(O)CCN1C(=O)/C(=C/c2ccc(-c3nc4ccccc4s3)o2)SC1=S | -5% | i | 5% | -19% | -12% | -2%
COc1cc(/C=C2\SC(=S)N(NS(=O)(=O)c3ccc(C)cc3)C2=O)ccc1O | -17% | 22µM* | 5% | -13% | -1% | -11%
COc1ccc(NC(=O)CSc2nc(-c3ccco3)nc3cc(=O)[nH]n23)cc1Cl | -4% | · | 50µM* | · | · | 30%
O=C(N/N=C/c1cc(Cl)ccc1O)c1ccncc1 | 2% | -10% | 13% | 25µM* | 13µM* | 15%
C/C(=N\NC(=O)c1cc(-c2cccc([N+](=O)[O-])c2)n[nH]1)c1ccccc1O | ? | -1% | 0% | ? | 25µM* | -2%
COC(=O)N/N=C/c1cc(C)n(-c2ccc(F)cc2)c1C | -7% | 0% | 4% | · | ? | -2%
O=C1CCc2cc([S+](=O)([O-])NC3CCOCC3)ccc2N1 | · | · | 1% | · | · | ·
O=c1c2ccccc2sn1-c1cc(S(=O)(=O)N2CCOCC2)ccc1N1CCCC1 | -1% | -3% | -6% | · | 14µM* | -2%
COc1ccc(Nc2ncc3c(n2)CCN(Cc2ccc(Br)s2)C3)c(OC)c1 | -10% | · | 6% | · | · | ·
CCOC(=O)Cc1nn[nH]n1 | -2% | -14% | 5% | 18% | 0% | 0%
CCN(Cc1ccccc1)c1ccc(N=Nc2nn(C)c(C)c2[N+](=O)[O-])cc1 | -11% | -2% | 11% | 16µM* | 8% | -4%
